Compound activity deposited in PubChem by several laboratories.
This is a sample that favours compounds with a hit; in the whole collection about 3.1% have one here.
SKKanGAS inh: S. pyogenes SKKanGAS growth inhibitors in kanamycin, primary screen, streptokinase expression inhibitor project, SKKanGAS strain, BacTiter-Glo luminescence | AID 1662, 2009 | 6 h | 300,000 compounds, 1.3% hits | inhibition, % at 7.5 µM;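 active = mean replicate score, as percent of positive control median, at least 50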;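 note: strain carries kanamycin resistance gene driven by streptokinase promoter and grows in 40 µg/ml kanamycin; loss of luminescence reflects streptokinase promoter inhibition or plain growth inhibition; 0% = median of DMSO wells and 100% = positive control at its reference dose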
PP5 inh: PP5 phosphatase inhibitors, primary screen, biochemical, fluorescence; Serine/threonine-protein phosphatase 5 (Homo sapiens), P53041; purified PP5c, OMFP substrate fluorescence; inhibition, % at 6.7 µM; 320,000 compounds, 0.18% hits; AID 1987, 2009;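 active = inhibition above the campaign's mean inhibition across all tested compounds plus 3 SD, cut at about 9.5% in these data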;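 note: 0% = DMSO only and 100% = 100 µM cantharidin control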
PP1 counter: PP1-alpha phosphatase inhibitors, primary screen, counter-screen for PP5 inhibitor project, biochemical, fluorescence, OMFP substrate, single point; Serine/threonine-protein phosphatase PP1-alpha catalytic subunit (Homo sapiens), P62136; purified PP1alpha; inhibition, % at 6.7 µM; 320,000 compounds, 0.9% hits;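 active = inhibition above the mean inhibition of all tested compounds plus 3 SD, computed separately for each screening campaign, cut at about 15% in these data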
Target sequence (P62136 whole entry, looked up): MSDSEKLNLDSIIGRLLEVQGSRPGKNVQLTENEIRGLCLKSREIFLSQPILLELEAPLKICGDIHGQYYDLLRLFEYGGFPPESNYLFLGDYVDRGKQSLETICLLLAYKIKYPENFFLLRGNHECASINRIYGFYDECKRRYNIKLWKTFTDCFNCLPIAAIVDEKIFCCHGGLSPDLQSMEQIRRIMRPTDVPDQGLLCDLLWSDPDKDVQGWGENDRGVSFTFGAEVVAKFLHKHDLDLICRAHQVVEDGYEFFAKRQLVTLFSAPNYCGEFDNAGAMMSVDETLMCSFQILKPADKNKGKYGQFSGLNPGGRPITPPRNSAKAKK
CSC inhib: cancer stem cell viability inhibitors, primary screen, luminescence; cancer stem cell-like cells viability; inhibition, % at 7.5 µM; 300,000 compounds, 1.1% hits; in the data active = inhibition above about 75%; tested in HMLE shEcad cells
Beta apoptosis: inhibitors of cytokine-induced beta cell apoptosis, primary screen, luminescence; 300,000 compounds, 0.8% hits; INS-1E cytokine-induced death, ATP luminescence, 48 h; percent of positive-control rescue, neutral wells zero; protection from apoptosis, % (no concentration beside the values); AID 435005, 2010;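 active = Every replicate reaches about 75%, or at least half do and their mean reaches it too, limit read from the data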;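 note: 0% = cytokine-treated negative control wells and 100% = positive control rescue; higher means more ATP so stronger rescue from cytokine killing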
An asterisk follows results filed as active.

`O=C(O)c1ccc(NC2=C(N3CCOCC3)C(=O)c3ccccc3C2=O)cc1` gave SKKanGAS inh 6, PP5 inh 8, PP1 counter -1, CSC inhib -12 and Beta apoptosis 0.
For Cc1nc2ccccc2c(=O)n1NC(=O)c1cccc(Cl)c1 the results were SKKanGAS inh 5, PP5 inh 2, PP1 counter 2, CSC inhib -18 and Beta apoptosis -1.
Cc1ccc(NC(=O)CN2C(=O)S/C(=C\c3cccn3-c3cccc(C(=O)O)c3)C2=O)c(C)c1 was read as SKKanGAS inh 59*, PP5 inh 3, PP1 counter 0, CSC inhib 32 and Beta apoptosis 5.
Screening O=C1[C@@H]2Cc3c([nH]c4ccccc34)C(c3ccccc3)N2C(=O)CN1C1CCN(Cc2ccccc2)CC1 (stereo not given in full) returned SKKanGAS inh 6, PP5 inh 6, PP1 counter 1, CSC inhib 20 and Beta apoptosis 12.
COc1ccc(Sc2ccccc2CN(C)C)cc1OC was read as SKKanGAS inh 0, PP5 inh -1, PP1 counter -7 and Beta apoptosis -16.
O=C(C#Cc1ccccc1)c1ccco1 was read as SKKanGAS inh -3, PP5 inh 2, PP1 counter -1, CSC inhib 59 and Beta apoptosis 100*.
For COc1ccc(Nc2nc(N)c([N+](=O)[O-])c(NC3CCCCC3)n2)cc1 the results were SKKanGAS inh 32, PP5 inh 6, PP1 counter 5, CSC inhib 101* and Beta apoptosis 3.
For CC(C)c1ccc(/C=N/NC(=O)c2c(Cl)cnn2C)cc1 the results were SKKanGAS inh -1, PP5 inh 1, PP1 counter -2, CSC inhib -2 and Beta apoptosis 0.
`Oc1ccccc1/C=N/Nc1nc2ccccc2o1` gave SKKanGAS inh 106*, PP5 inh 1, PP1 counter -4, CSC inhib inconclusive and Beta apoptosis 98*.
`COc1ccc(C(=O)c2ccc(CC(=O)O)s2)cc1` gave SKKanGAS inh 6, PP5 inh 2, PP1 counter -4, CSC inhib -11 and Beta apoptosis 6.
`Cc1c(Cl)ccc2sc(N3CCN(C(=O)C4=COCCO4)CC3)nc12` gave SKKanGAS inh -6, PP5 inh 2, PP1 counter -1 and CSC inhib 2.
For COC(=O)c1cccc(NC(=O)Nc2ccc(Cl)c(Cl)c2)c1 the results were SKKanGAS inh 5, PP5 inh 8, PP1 counter -3, CSC inhib 97* and Beta apoptosis 82*.
CCC(=O)Nc1ccc(C(=O)CSc2nnc(-c3ccc(NS(=O)(=O)CC)cc3)o2)cc1OC was read as SKKanGAS inh 17, PP5 inh 0, PP1 counter 17*, CSC inhib -12 and Beta apoptosis 4.
Cc1ccc(C(=O)CC(=O)c2ccc(C)cc2O)cc1 was read as SKKanGAS inh 62*, CSC inhib 12 and Beta apoptosis -3.
COc1cc(OC)c(NC2=CC(=O)C(=O)c3ccccc32)cc1Cl was read as SKKanGAS inh 42, PP5 inh 6, PP1 counter 0, CSC inhib 102* and Beta apoptosis 120*.
For C/C(=N\Nc1nc(-c2cc(C)ccc2C)cs1)c1cc2c(ccc3ccccc32)oc1=O the results were SKKanGAS inh 16, PP5 inh 0, PP1 counter 9, CSC inhib 6 and Beta apoptosis -2.
Screening Oc1ccc(N=Nc2n[nH]c(-c3ccc(Br)cc3)n2)cc1 returned SKKanGAS inh 0, PP5 inh 5, PP1 counter 2, CSC inhib 46 and Beta apoptosis 0.
O=[N+]([O-])c1cc(F)c2cccnc2c1O was read as SKKanGAS inh 40, PP5 inh 3, PP1 counter -3, CSC inhib 15 and Beta apoptosis 0.
Screening COc1ccc(C#Cc2c(-c3ccccc3)n(-c3ccccc3)c3ccc(CO)cc23)cc1 returned Beta apoptosis 5.
Screening Cc1cc(N2C(=O)C3C4CC(C(Br)C4Br)C3C2=O)no1 (stereo not given) returned SKKanGAS inh -9, PP5 inh 1, PP1 counter -1, CSC inhib -4 and Beta apoptosis -2.
